Test results taken from the supplement of paper PMC10849652.
Of roughly 7,900 targets only a part is listed; those with a hit were picked by preference. About 0.6% of all pairs of compound and target were hits.

Key:
Assay in all cases: log2 fold change, soluble protein after heating vs DMSO (PISA); higher = thermal stabilisation; K562 cells, 10 uM, 30 min; active = over 0.2 and 3.5 SD of the protein, either way, in both replicates (recomputed)
[1] = compound: CC[C@@H]1C(=O)N(C)c2cnc(Nc3ccc(C(=O)NC4CCN(C)CC4)cc3OC)nc2N1C1CCCC1
Method in brief: (§1)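 Soluble protein was defined as the supernatant after 21,000xg for 90 min. It came from K562 cells at 2×10^6 cells/mL given 10 μM compound for 30 min, heated in aliquots for 3 min across 48°C-58°C, pooled, and extracted in PBS with 0.5% NP-40 at 4°C, and was quantified by TMTpro 16plex LC-MS/MS with equalised channel sums. Thermal stability against control samples, from duplicates, is reported as log2 fold change.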

volasertib = compound: CC[C@@H]1C(=O)N(C)c2cnc(Nc3ccc(C(=O)N[C@H]4CC[C@H](N5CCN(CC6CC6)CC5)CC4)cc3OC)nc2N1C(C)C [volasertib]
Method in brief: as §1

[2] = compound: CC[C@H](C)N1C=C(C2=C(C=C(C=C21)C3=CN=C(C=C3)N4CCNCC4)C(=O)NCC5=C(C=C(NC5=O)C)C)C
Method in brief: as §1

epoxomicin = compound: CC[C@H](C)[C@@H](C(=O)N[C@@H]([C@@H](C)O)C(=O)N[C@@H](CC(C)C)C(=O)[C@]1(CO1)C)NC(=O)[C@H]([C@@H](C)CC)N(C)C(=O)C [epoxomicin]
Method in brief: as §1

[3] = compound: CCn1c(C(=O)N(C2CC2)C2CC2)cc2c3c(ncn3C)c(Nc3cc(C)n(C)n3)nc21
Method in brief: as §1

[4] = compound: CCn1cc(-c2ccnc3[nH]c(-c4cccc(CN(C)C)c4)cc23)c(-c2ccc(NC(=O)N(C)C)cc2)n1
Method in brief: as §1

[5] = compound: CN(C)CC(=O)Nc1ccc2[nH]c(=O)c3ccccc3c2c1
Method in brief: as §1

rosiglitazone = compound: CN(CCOC1=CC=C(C=C1)C[C@H]2C(=O)NC(=O)S2)C3=CC=CC=N3 (racemic) [rosiglitazone]
Method in brief: as §1

[6] = compound: CN1C2=C(C3=C1C(=O)N(N=C3)CC4=CC(=CC=C4)N)SC(=C2)S(=O)C
Method in brief: as §1

[7] = compound: CN1CCC(CNc2ccc3ncc(-c4cccc(OC(F)(F)F)c4)n3n2)CC1
Method in brief: as §1

saracatinib = compound: CN1CCN(CCOc2cc(OC3CCOCC3)c3c(Nc4c(Cl)ccc5c4OCO5)ncnc3c2)CC1 [saracatinib]
Method in brief: as §1

sotrastaurin = compound: CN1CCN(c2nc(C3=C(c4c[nH]c5ccccc45)C(=O)NC3=O)c3ccccc3n2)CC1 [sotrastaurin]
Method in brief: as §1

alvocidib = compound: CN1CC[C@H](c2c(O)cc(O)c3c(=O)cc(-c4ccccc4Cl)oc23)[C@H](O)C1 [alvocidib]
Method in brief: as §1

Tubastatin A = compound: CN1CCc2c(c3ccccc3n2Cc2ccc(C(=O)NO)cc2)C1 [Tubastatin A]
Method in brief: as §1

[8] = compound: CNC(=O)C1=CC=CC=C1NC2=NC(=NC=C2Cl)NC3=C(C=C(C=C3)N4CCOCC4)OC
Method in brief: as §1

defactinib = compound: CNC(=O)c1ccc(Nc2ncc(C(F)(F)F)c(NCc3nccnc3N(C)S(C)(=O)=O)n2)cc1 [defactinib]
Method in brief: as §1

rucaparib = compound: CNCc1ccc(-c2[nH]c3cc(F)cc4c3c2CCNC4=O)cc1 [rucaparib]
Method in brief: as §1

[9] = compound: CNc1nc(-c2ccc3c(N)n[nH]c3c2)cc(N2C[C@@H](C(=O)NC3CCCCC3)CC[C@H]2C)n1
Method in brief: as §1

encorafenib = compound: COC(=O)N[C@@H](C)CNc1nccc(-c2cn(C(C)C)nc2-c2cc(Cl)cc(NS(C)(=O)=O)c2F)n1 [encorafenib]
Method in brief: as §1

[10] = compound: COC(=O)[C@H](CCSC)NC(=O)C1=C(C=C(C=C1)NC[C@H](CS)N)C2=CC=CC=C2
Method in brief: as §1

Measured: log2 fold change

TUBA4A (UniProt P68366)
Sequence of UniProt P68366 (P68366 whole entry, looked up): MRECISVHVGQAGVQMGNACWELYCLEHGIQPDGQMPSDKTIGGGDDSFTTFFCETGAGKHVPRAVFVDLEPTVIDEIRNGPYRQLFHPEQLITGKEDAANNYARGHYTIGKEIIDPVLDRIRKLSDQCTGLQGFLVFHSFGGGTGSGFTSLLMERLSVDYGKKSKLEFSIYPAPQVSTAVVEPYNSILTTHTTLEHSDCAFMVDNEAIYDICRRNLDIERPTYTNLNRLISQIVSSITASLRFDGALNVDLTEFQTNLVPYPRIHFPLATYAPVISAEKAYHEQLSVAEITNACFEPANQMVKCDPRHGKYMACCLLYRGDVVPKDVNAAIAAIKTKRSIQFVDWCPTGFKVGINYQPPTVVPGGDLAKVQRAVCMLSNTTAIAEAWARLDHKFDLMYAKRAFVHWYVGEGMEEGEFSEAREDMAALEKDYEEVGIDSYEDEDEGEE
inactive: [1] -0.024 | volasertib -0.01 | [2] 0.007 | epoxomicin 0.055 | [3] -0.002 | [4] -0.064 | [5] -0.013 | rosiglitazone 0.023 | [6] -0.168 | saracatinib 0.045 | sotrastaurin -0.012 | alvocidib -0.048 | Tubastatin A -0.051 | [8] -0.039 | defactinib -0.024 | rucaparib -0.046 | [9] 0.038 | encorafenib -0.012 | [10] 0.013
active: [7] -0.261

TPR (UniProt P12270)
active: [7] 0.297
inactive: [1] 0.095 | volasertib -0.034 | [2] -0.018 | epoxomicin 0 | [3] 0.055 | [4] 0.067 | [5] -0.03 | rosiglitazone -0.02 | [6] -0.005 | saracatinib 0.152 | sotrastaurin -0.147 | alvocidib -0.012 | Tubastatin A -0.035 | [8] 0.239 | defactinib 0.005 | rucaparib -0.043 | [9] -0.112 | encorafenib -0.047 | [10] 0.023

WDR61 (UniProt Q9GZS3)
inactive: [1] 0.067 | volasertib 0.102 | [2] 0.035 | epoxomicin -0.029 | [3] 0.011 | [4] 0.035 | [5] -0.011 | rosiglitazone 0.095 | [6] -0.066 | saracatinib -0.011 | sotrastaurin 0.064 | alvocidib -0.051 | Tubastatin A -0.011 | [8] -0.005 | defactinib -0.012 | rucaparib -0.012 | [9] -0.007 | encorafenib -0.028 | [10] 0.031
active: [7] -0.247

VPS33A (UniProt Q96AX1)
active: volasertib -0.359
inactive: [1] -0.224 | [2] 0.043 | epoxomicin 0.039 | [3] -0.031 | [4] -0.004 | [5] 0.059 | rosiglitazone 0.062 | [6] 0.035 | [7] -0.208 | saracatinib -0.036 | sotrastaurin -0.174 | alvocidib -0.071 | Tubastatin A 0.033 | [8] -0.043 | defactinib -0.06 | rucaparib 0.045 | [9] -0.013 | encorafenib -0.003 | [10] -0.025

TMEM120A (UniProt Q9BXJ8)
Sequence of UniProt Q9BXJ8 (Q9BXJ8 whole entry, looked up): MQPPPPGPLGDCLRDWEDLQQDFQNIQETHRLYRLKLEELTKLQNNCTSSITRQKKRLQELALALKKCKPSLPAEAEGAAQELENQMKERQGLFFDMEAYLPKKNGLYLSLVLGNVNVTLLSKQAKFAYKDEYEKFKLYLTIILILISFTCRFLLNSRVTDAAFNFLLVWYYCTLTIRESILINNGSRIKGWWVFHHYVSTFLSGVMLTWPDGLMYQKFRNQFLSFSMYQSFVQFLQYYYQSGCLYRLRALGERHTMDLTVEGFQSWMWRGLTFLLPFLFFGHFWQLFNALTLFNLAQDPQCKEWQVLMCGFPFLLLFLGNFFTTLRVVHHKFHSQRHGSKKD
inactive: [1] 0.127 | volasertib -0.053 | [2] 0.119 | epoxomicin 0.198 | [3] -0.011 | [4] -0.128 | [5] 0.015 | rosiglitazone 0.149 | [6] -0.061 | [7] 0.07 | saracatinib 0.036 | sotrastaurin -0.098 | alvocidib -0.084 | Tubastatin A 0.069 | [8] -0.013 | defactinib -0.104 | [9] -0.036 | encorafenib 0.184 | [10] -0.047
active: rucaparib -0.559

TMEM9 (UniProt Q9P0T7)
Sequence of UniProt Q9P0T7 (Q9P0T7 whole entry, looked up): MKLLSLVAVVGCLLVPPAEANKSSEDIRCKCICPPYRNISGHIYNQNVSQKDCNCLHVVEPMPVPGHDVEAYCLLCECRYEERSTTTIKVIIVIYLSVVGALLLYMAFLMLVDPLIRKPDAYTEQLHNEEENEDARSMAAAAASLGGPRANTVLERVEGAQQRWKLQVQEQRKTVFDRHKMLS
active: epoxomicin 0.296
inactive: [1] -0.112 | volasertib -0.07 | [2] -0.05 | [3] -0.018 | [4] 0.015 | [5] 0.004 | rosiglitazone -0.157 | [6] -0.015 | [7] -0.007 | saracatinib 0.051 | sotrastaurin -0.025 | alvocidib -0.068 | Tubastatin A 0.016 | [8] 0.004 | defactinib -0.014 | rucaparib 0.003 | [9] 0.033 | encorafenib 0.033 | [10] 0.004

WDR18 (UniProt Q9BV38)
inactive: [1] 0.034 | volasertib -0.1 | [2] 0.022 | epoxomicin 0.016 | [3] 0.039 | [4] -0.026 | [5] -0.017 | rosiglitazone 0.007 | [6] 0.018 | [7] -0.002 | saracatinib 0.057 | sotrastaurin -0.001 | alvocidib -0.027 | Tubastatin A 0.008 | [8] -0.032 | defactinib -0.051 | rucaparib -0.009 | [9] -0.038 | encorafenib 0.001 | [10] 0.003

TSG101 (UniProt Q99816)
active: volasertib -0.268
inactive: [1] -0.137 | [2] 0.036 | epoxomicin 0.065 | [3] -0.011 | [4] -0.021 | [5] 0.002 | rosiglitazone 0.023 | [6] -0.018 | [7] -0.124 | saracatinib -0.008 | sotrastaurin -0.047 | alvocidib -0.076 | Tubastatin A 0 | [8] 0.011 | defactinib -0.12 | rucaparib -0.006 | [9] -0.044 | encorafenib -0.007 | [10] -0.032

TMEM70 (UniProt Q9BUB7)
Sequence of UniProt Q9BUB7 (Q9BUB7 whole entry, looked up): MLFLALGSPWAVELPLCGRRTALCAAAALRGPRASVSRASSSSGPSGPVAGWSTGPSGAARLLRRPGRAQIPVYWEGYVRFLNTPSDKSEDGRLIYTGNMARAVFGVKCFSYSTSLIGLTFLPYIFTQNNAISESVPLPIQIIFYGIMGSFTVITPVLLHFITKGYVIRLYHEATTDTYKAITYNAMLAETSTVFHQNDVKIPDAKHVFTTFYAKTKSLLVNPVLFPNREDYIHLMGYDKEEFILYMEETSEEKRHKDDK
active: [3] 0.257 | [7] -0.288
inactive: [1] 0.005 | volasertib 0.064 | [2] -0.017 | epoxomicin 0.001 | [4] -0.055 | [5] 0.001 | rosiglitazone 0.021 | [6] -0.048 | saracatinib 0.106 | sotrastaurin 0.028 | alvocidib 0.015 | Tubastatin A 0.011 | [8] 0.142 | defactinib -0.004 | rucaparib -0.057 | [9] -0.001 | encorafenib 0.009 | [10] 0

WDCP (UniProt Q9H6R7)
inactive: [1] -0.196 | [2] 0.102 | epoxomicin 0.127 | [3] -0.062 | [4] 0.071 | [5] 0.057 | rosiglitazone 0.047 | [6] 0.124 | [7] -0.019 | saracatinib -0.039 | sotrastaurin -0.034 | alvocidib 0.054 | Tubastatin A -0.032 | [8] 0 | defactinib -0.016 | rucaparib 0.14 | [9] -0.02 | encorafenib 0.043 | [10] -0.006
active: volasertib -0.477

TRAPPC8 (UniProt Q9Y2L5)
Sequence of UniProt Q9Y2L5 (Q9Y2L5 whole entry, looked up): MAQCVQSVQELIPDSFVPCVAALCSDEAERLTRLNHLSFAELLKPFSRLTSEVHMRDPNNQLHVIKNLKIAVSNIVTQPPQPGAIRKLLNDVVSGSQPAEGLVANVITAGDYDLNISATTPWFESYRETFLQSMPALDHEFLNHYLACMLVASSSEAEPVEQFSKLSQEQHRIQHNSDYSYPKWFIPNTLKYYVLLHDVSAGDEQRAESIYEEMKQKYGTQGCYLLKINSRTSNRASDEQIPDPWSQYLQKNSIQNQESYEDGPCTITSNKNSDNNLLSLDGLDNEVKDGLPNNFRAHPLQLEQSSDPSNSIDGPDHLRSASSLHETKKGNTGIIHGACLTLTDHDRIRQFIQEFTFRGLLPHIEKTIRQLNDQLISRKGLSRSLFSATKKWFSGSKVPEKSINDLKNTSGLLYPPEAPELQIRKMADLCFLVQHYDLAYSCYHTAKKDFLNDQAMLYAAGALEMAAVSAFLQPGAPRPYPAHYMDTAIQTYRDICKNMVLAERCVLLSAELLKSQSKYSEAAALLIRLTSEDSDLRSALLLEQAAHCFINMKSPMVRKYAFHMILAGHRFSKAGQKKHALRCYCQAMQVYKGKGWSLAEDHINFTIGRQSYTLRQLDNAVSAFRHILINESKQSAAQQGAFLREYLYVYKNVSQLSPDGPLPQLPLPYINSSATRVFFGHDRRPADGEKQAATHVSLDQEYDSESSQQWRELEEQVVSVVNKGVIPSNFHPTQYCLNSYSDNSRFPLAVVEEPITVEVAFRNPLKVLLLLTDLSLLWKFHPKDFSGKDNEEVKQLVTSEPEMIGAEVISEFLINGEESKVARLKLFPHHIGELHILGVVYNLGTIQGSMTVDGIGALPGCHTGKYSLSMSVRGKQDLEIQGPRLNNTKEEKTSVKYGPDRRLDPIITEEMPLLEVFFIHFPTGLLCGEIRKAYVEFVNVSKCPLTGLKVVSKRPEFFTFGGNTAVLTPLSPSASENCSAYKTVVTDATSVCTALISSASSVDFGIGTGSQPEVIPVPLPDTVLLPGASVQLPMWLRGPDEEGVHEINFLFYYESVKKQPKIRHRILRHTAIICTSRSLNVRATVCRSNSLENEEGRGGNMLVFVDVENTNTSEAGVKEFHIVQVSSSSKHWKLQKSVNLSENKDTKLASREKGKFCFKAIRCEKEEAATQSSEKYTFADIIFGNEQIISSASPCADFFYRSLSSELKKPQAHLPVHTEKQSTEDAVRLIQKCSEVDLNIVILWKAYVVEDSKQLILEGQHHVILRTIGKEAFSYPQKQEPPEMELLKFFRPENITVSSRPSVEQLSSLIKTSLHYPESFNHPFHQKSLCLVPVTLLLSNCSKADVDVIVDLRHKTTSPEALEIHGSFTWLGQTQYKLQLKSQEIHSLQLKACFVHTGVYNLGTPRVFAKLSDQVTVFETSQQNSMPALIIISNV
inactive: [1] -0.092 | [2] 0.077 | epoxomicin 0.033 | [3] -0.023 | [4] -0.073 | [5] 0.015 | rosiglitazone 0.059 | [6] 0.04 | [7] -0.099 | saracatinib -0.017 | sotrastaurin -0.044 | alvocidib -0.055 | Tubastatin A -0.004 | [8] 0.014 | defactinib -0.104 | rucaparib 0.074 | [9] 0.008 | encorafenib 0.032 | [10] -0.032
active: volasertib -0.287

TRIP10 isoform 2 (UniProt Q15642)
Sequence of UniProt Q15642 (Q15642 whole entry, looked up): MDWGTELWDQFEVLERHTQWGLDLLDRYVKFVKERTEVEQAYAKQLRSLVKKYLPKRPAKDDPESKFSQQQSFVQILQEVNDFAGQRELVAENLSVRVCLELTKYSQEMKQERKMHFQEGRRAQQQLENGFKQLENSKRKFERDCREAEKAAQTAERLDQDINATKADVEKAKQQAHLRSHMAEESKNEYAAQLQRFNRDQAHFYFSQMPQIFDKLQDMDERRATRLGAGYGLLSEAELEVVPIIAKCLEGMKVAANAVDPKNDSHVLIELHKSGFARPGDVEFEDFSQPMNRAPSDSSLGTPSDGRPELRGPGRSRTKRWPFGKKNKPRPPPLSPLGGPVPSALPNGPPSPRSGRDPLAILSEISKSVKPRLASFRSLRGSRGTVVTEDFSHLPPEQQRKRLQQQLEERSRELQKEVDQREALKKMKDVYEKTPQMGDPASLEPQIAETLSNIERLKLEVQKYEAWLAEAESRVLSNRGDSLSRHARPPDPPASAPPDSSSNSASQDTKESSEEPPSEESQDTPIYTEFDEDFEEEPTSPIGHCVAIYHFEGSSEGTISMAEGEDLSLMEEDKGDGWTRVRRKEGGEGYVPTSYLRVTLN
inactive: [1] -0.033 | volasertib -0.276 | [2] -0.018 | epoxomicin -0.285 | [3] -0.073 | [4] -0.101 | [5] -0.18 | rosiglitazone -0.012 | [6] 0.045 | [7] -0.075 | saracatinib 0.021 | sotrastaurin 0.151 | alvocidib 0 | Tubastatin A 0.051 | [8] -0.258 | defactinib -0.196 | rucaparib 0.071 | [9] -0.081 | encorafenib -0.147 | [10] -0.246

TOM1 isoform 2 (UniProt O60784)
inactive: [1] -0.056 | volasertib -0.196 | [2] 0.037 | epoxomicin -0.035 | [3] -0.018 | [4] -0.082 | [5] 0.026 | rosiglitazone 0.001 | [6] 0.006 | [7] -0.274 | saracatinib 0.033 | sotrastaurin -0.132 | alvocidib 0.001 | Tubastatin A 0.132 | [8] -0.025 | defactinib -0.087 | rucaparib -0.024 | [9] -0.043 | encorafenib 0.009 | [10] 0.089

TSFM (UniProt P43897)
inactive: [1] -0.003 | volasertib -0.092 | [2] 0.046 | epoxomicin 0.212 | [3] -0.062 | [4] 0.074 | [5] 0.081 | rosiglitazone 0.069 | [6] -0.041 | [7] -0.056 | saracatinib 0.057 | sotrastaurin -0.157 | alvocidib -0.132 | Tubastatin A 0.063 | [8] 0.021 | defactinib -0.166 | rucaparib -0.001 | [9] -0.073 | encorafenib 0.167 | [10] -0.082

WDR46 (UniProt O15213)
Sequence of UniProt O15213 (O15213 whole entry, looked up): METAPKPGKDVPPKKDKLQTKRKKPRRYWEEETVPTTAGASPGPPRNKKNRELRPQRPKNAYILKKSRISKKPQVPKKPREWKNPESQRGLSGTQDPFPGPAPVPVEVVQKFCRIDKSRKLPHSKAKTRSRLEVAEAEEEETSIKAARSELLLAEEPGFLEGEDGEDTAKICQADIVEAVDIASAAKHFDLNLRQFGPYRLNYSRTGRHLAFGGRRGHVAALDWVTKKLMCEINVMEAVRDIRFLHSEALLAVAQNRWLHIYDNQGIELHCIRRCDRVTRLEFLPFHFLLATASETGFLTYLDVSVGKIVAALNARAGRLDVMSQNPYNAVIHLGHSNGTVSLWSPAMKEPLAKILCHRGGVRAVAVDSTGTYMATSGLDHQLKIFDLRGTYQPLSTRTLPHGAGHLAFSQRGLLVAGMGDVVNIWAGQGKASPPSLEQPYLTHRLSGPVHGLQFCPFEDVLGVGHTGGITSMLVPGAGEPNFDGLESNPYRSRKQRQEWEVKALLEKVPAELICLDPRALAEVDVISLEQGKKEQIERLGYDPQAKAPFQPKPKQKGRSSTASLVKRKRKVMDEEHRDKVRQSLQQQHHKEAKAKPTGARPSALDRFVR
inactive: [1] 0.195 | volasertib 0.073 | [2] -0.085 | epoxomicin -0.417 | [3] 0.008 | [4] 0.288 | [5] -0.2 | rosiglitazone -0.077 | [6] 0.311 | [7] 0.389 | saracatinib -0.095 | sotrastaurin 0.003 | alvocidib 0.387 | Tubastatin A 0.101 | [8] 0.101 | defactinib 0.39 | rucaparib 0.289 | [9] 0.084 | encorafenib 0.128 | [10] -0.015

WDHD1 (UniProt O75717)
Sequence of UniProt O75717 (O75717 whole entry, looked up): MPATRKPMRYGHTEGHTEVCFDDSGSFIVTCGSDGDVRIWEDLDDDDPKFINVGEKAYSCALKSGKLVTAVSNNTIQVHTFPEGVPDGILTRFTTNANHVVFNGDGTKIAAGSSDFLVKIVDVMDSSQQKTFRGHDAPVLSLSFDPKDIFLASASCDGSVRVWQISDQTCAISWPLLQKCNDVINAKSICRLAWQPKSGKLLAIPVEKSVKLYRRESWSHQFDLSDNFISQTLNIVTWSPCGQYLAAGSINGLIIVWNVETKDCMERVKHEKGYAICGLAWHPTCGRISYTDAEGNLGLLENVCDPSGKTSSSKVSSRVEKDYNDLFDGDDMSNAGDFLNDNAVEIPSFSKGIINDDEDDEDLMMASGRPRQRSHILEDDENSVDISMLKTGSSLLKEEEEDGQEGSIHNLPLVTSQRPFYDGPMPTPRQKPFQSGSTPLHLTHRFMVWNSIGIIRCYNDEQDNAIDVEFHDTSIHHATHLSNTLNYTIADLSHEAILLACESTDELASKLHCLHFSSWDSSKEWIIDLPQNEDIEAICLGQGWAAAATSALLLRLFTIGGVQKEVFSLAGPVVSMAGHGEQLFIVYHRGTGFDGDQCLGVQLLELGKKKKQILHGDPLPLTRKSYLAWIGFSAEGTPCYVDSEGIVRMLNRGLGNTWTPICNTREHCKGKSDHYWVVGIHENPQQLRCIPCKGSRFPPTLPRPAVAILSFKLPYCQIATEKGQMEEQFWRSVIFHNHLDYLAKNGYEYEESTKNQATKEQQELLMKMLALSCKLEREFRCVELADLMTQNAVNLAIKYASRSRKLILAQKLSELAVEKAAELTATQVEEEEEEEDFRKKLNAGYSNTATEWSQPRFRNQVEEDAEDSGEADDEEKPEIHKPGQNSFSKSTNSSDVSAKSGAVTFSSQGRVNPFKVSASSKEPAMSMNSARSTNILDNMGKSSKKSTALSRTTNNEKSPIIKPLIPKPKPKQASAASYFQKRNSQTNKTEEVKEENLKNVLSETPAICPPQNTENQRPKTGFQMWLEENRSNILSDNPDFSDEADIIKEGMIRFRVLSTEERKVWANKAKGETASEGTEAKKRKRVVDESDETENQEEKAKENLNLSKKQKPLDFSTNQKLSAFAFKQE
inactive: [1] -0.209 | [2] 0.079 | epoxomicin 0.071 | [3] -0.018 | [4] -0.033 | [5] 0.051 | rosiglitazone 0.072 | [6] -0.063 | [7] -0.118 | saracatinib -0.027 | sotrastaurin -0.067 | alvocidib -0.135 | Tubastatin A 0.079 | [8] 0.075 | defactinib -0.201 | rucaparib -0.06 | [9] 0 | encorafenib 0.119 | [10] -0.022
active: volasertib -0.458
